Some test systems named below: HCT-15 colon; HT29 colon; SNB-75 CNS; SNB-19 CNS; U251 CNS; PC-3 prostate; SK-MEL-5 melanoma; UACC-62 melanoma; LOX IMVI melanoma; SK-MEL-28 melanoma.
Holding throughout (test): NCI-60 one-dose screen, 48 h (100 = growth as untreated, 0 = no growth, -100 = all killed)
Conditions in all cases: 10 µM unless noted

14 compounds from PubChem BioAssay (NCI) can be followed below.

The panel holds about 83,000 compounds, 20% with a hit somewhere; the sample as a whole holds those more often.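 The test compound was applied at a single concentration to cells in 96-well plates for 48 hours, and percent growth was recorded.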 Values without a mark were called inactive. Activity calls are given as the source filed them. Rule for the calls: active = growth percent below 10; inactive = the rest.

In the case of `Cc1nc(-c2ccc(Cl)cc2)ccc1NC(=O)Nc1cccc(C(F)(F)F)c1`, the growth in the assay on HCT-15 colon was 82.1%; in the assay with HT29 colon it was 75.7%; in the assay on SNB-75 CNS, 92.8%; in the assay on SNB-19 CNS it was 108%; in the assay on U251 CNS it was 76.7%; in the assay with PC-3 prostate, 80.5%. Moreover, the growth with SK-MEL-5 melanoma is 95.3%; with UACC-62 melanoma, 95.6%; in the assay on LOX IMVI melanoma it was 92.9%; in the assay with SK-MEL-28 melanoma, 110%.

Turning to `COc1cccc(/C=N/C(=S)NC2(C)C3CCC(C3)C2(C)C)c1O` (stereo not given), the growth is 32.5% with HCT-15 colon; 101% in the assay on HT29 colon; 90.8% with SNB-75 CNS; 82.9% with SNB-19 CNS; 48.7% in the assay with U251 CNS; 65.9% with PC-3 prostate. In addition, the growth with SK-MEL-5 melanoma is 88.6%; with UACC-62 melanoma, 94.5%; in the assay on LOX IMVI melanoma it was 70.8%; in the assay on SK-MEL-28 melanoma it was 102%.

Consider `NC(=S)NNC1CCCCC1`, for which the growth was 99.7% with HCT-15 colon; 94.4% with HT29 colon; 91.5% in the assay with SNB-75 CNS; 101% in the assay on SNB-19 CNS; 93.6% in the assay on U251 CNS; 87.7% with PC-3 prostate. The growth in the assay with SK-MEL-5 melanoma is 95.1%; with UACC-62 melanoma it was 95.7%; in the assay with LOX IMVI melanoma, 97.6%; with SK-MEL-28 melanoma, 111%.

On to `CC(=O)Nc1ccc([I+]c2ccc([N+](=O)[O-])cc2)cc1`, for which the growth was 100% in the assay with HCT-15 colon; 81.3% with HT29 colon; 90.5% with SNB-75 CNS; 109% with SNB-19 CNS; 81.1% with U251 CNS; 82.3% in the assay on PC-3 prostate. Further, the growth with SK-MEL-5 melanoma is 80.6%; with UACC-62 melanoma, 81.1%; with LOX IMVI melanoma, 90.5%; in the assay on SK-MEL-28 melanoma, 106%.

Consider `CCc1c(C)c2cc3nc(NCc4ccccc4)oc3c(C)c2oc1=O`, for which the growth was 74.7% with HCT-15 colon; 60.5% in the assay with HT29 colon; 36.2% with SNB-75 CNS; 59.2% in the assay on SNB-19 CNS; 54.8% in the assay with U251 CNS; 73.3% in the assay with PC-3 prostate. Also, the growth in the assay with SK-MEL-5 melanoma was 75.9%; with UACC-62 melanoma it was 47.1%; with LOX IMVI melanoma, 80.4%; in the assay on SK-MEL-28 melanoma it was 72.9%.

As for `CCCCn1c(-c2cccc(OC)c2)nc2cc(OC)c(OC)cc2c1=O`, the growth in the assay with HCT-15 colon is 103%; with HT29 colon it was 110%; in the assay with SNB-75 CNS, 96.1%; in the assay on SNB-19 CNS it was 89.7%; with U251 CNS, 96.3%; with PC-3 prostate, 108%. Also, the growth was 97.1% in the assay with SK-MEL-5 melanoma, 83.6% in the assay on UACC-62 melanoma, 89.2% in the assay on LOX IMVI melanoma and 109% in the assay on SK-MEL-28 melanoma.

`CC(C(C(=O)N1CCCCC1)N1CCCCC1)N1CCCCC1` (stereo not given): the growth with HCT-15 colon is 107%; with HT29 colon it was 105%; in the assay with SNB-75 CNS it was 100%; in the assay on SNB-19 CNS, 103%; with U251 CNS, 97.9%; with PC-3 prostate, 107%. For the same compound, the growth was 112% in the assay with SK-MEL-5 melanoma, 102% in the assay with UACC-62 melanoma, 107% with LOX IMVI melanoma and 107% in the assay with SK-MEL-28 melanoma.

Consider `CCC(N)(C(=O)O)c1ccc(F)cc1` (stereo not given), for which the growth in the assay on HCT-15 colon was 104%; with HT29 colon, 94.9%; with SNB-75 CNS, 113%; with SNB-19 CNS, 107%; in the assay on U251 CNS, 90.7%; in the assay on PC-3 prostate, 81.4%. Moreover, the growth in the assay with SK-MEL-5 melanoma is 99.9%; with UACC-62 melanoma, 112%; in the assay with LOX IMVI melanoma, 96%; in the assay on SK-MEL-28 melanoma, 112%.

Take `Clc1ccc2c(NCCNc3nc(Cl)nc4ccccc34)ccnc2c1`: the growth with HCT-15 colon was -67.5% (active); in the assay on HT29 colon, -91.5% (active); in the assay with SNB-75 CNS, -93.1% (active); with SNB-19 CNS, -49.9% (active); in the assay on U251 CNS, -92.1% (active); with PC-3 prostate, -45.7% (active). For the same compound, the growth is -99.2% (active) in the assay with SK-MEL-5 melanoma, -89.6% (active) with UACC-62 melanoma, -89.4% (active) with LOX IMVI melanoma and -78.7% (active) in the assay with SK-MEL-28 melanoma.

Turning to `C#CC(=O)/C=C/CCCCCCC#CC(=O)CCC(=O)C#CCCCCCC/C=C/C(=O)C#C`, the growth in the assay with HCT-15 colon was 12.4%; in the assay with HT29 colon it was 6.4% (active); in the assay on SNB-75 CNS, 56%; in the assay with SNB-19 CNS, 32%; in the assay with U251 CNS it was 18%; in the assay on PC-3 prostate it was 12.2%. The growth was 52.8% with SK-MEL-5 melanoma, 5.38% (active) with UACC-62 melanoma, -70.2% (active) in the assay on LOX IMVI melanoma and 12.8% with SK-MEL-28 melanoma.

For the compound `O=C(Nc1ccc(-n2ccc3c(NC(=O)c4ccccc4)nccc32)cc1)c1ccc(Cl)c(C(F)(F)F)c1`, the growth is -32.9% (active) in the assay on HCT-15 colon; -3.9% (active) in the assay with HT29 colon; 60.3% with SNB-75 CNS; 44.6% in the assay on SNB-19 CNS; -51.6% (active) in the assay on U251 CNS; 42% in the assay on PC-3 prostate. The growth in the assay with SK-MEL-5 melanoma is 27.1%; with UACC-62 melanoma, 40.6%; with LOX IMVI melanoma it was -28.8% (active); in the assay on SK-MEL-28 melanoma it was 54.6%.

As for `COc1ccccc1P(c1ccccc1OC)c1ccccc1OC`, the growth was 104% with HCT-15 colon; 92.2% in the assay on HT29 colon; 98% with SNB-75 CNS; 75.7% with SNB-19 CNS; 95.7% with U251 CNS; 80% in the assay with PC-3 prostate. For the same compound, the growth was 88.6% with SK-MEL-5 melanoma, 90% in the assay on UACC-62 melanoma, 85.4% with LOX IMVI melanoma and 117% in the assay with SK-MEL-28 melanoma.

As to `COc1cc(-c2nc(N)n(CC(=O)Nc3ccc(/C(C)=N\O)cc3)n2)cc(OC)c1OC`, the growth was 101% in the assay on HCT-15 colon; 86.4% in the assay on HT29 colon; 74.1% in the assay with SNB-75 CNS; 99.9% with SNB-19 CNS; 85.8% in the assay on U251 CNS; 76.7% in the assay on PC-3 prostate. Besides, the growth with SK-MEL-5 melanoma was 97.9%; in the assay with UACC-62 melanoma, 83.6%; in the assay on LOX IMVI melanoma, 99.6%; in the assay with SK-MEL-28 melanoma, 94.2%.

For the compound `O=C(Nc1ccc(-n2ccc3c(NC(=O)c4ccccc4)ncnc32)cc1)c1ccc(Cl)c(C(F)(F)F)c1`, the growth in the assay with HCT-15 colon was 3.27% (active); in the assay on HT29 colon it was -50.6% (active); with SNB-75 CNS, 66.5%; with SNB-19 CNS, 24.7%; in the assay with U251 CNS it was -62.9% (active); with PC-3 prostate, 29.1%. Moreover, the growth in the assay on SK-MEL-5 melanoma was 26.3%; in the assay on UACC-62 melanoma, 5.8% (active); with LOX IMVI melanoma, -9.6% (active); with SK-MEL-28 melanoma, 62.5%.
